# Measured values published in PubChem BioAssay (Tox21).
# Where “and” joins values, the source holds several entries; their conditions need not be identical. Equal values may be shown once. Unmarked numbers belong to inactive results. Results filed as inconclusive are left out. Entries that show only a call come without a potency. Calls of active or inactive are those of the source. Unless noted, the call rests on the fitted dose curve; in most records, active means well fitted curve in the direction sought with a large enough effect in the repeat runs; inconclusive means weak or mixed curves; inactive means no such curve, though single readings can be large; an effect the other way counts as inactive or inconclusive.
# Key:
# [1] = biological target: Progesterone receptor (Homo sapiens) (UniProt P06401); assay: qHTS assay to identify small molecule antagonists of the progesterone receptor (PR) signaling pathway (AID 1346795; active means well fitted inhibition curve with a large enough effect in the signal ratio in the repeat runs, not every such curve was filed as active; the % refers to the signal ratio; further: potency means the concentration at half of the fitted maximal effect)
# Summary of the method: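 After 6 hr plating at 37C in 2% stripped-serum medium, PR-UAS-bla HEK293T cells got compounds, then 1 nM R5020. Sixteen hours later, LiveBLAzer substrate was applied for 2 hr at room temperature and fluorescence was recorded.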
# [2] = qHTS assay to identify small molecule antagonists of the TGF-beta/Smad signaling pathway - cell viability counter screen (AID 1346824); further: nearly all actives have a fitted effect of over 50% in size
# Summary of the method: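 SBE-bla HEK 293T cells, incubated overnight, then compound plus 0.25 ng/mL TGF-beta1 (stock added) for 5 hr at 37 C. Viability was read in the same wells by CellTiter-Glo luminescence after 30 min at room temperature.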
# [3] = qHTS assay to identify small molecule agonists of the TGF-beta/Smad signaling pathway (AID 1346859; active means well fitted activation curve with a large enough effect in the signal ratio in the repeat runs, not every such curve was filed as active; the % refers to the signal ratio; further: series mostly up to about 77 µM)
# Summary of the method: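 Dual-wavelength fluorescence (460/530 nm emission) quantified beta-lactamase expression under the Smad binding element in HEK 293T cells following 5 hr compound treatment at 37 C.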
# [4] = biological target: Thyrotropin-releasing hormone receptor (Homo sapiens) (UniProt P34981); assay: qHTS assay to identify small molecule antagonists of the thyrotropin-releasing hormone receptor (TRHR) signaling pathway (AID 1346877; active means well fitted inhibition curve with a large enough effect in the repeat runs, not every such curve was filed as active; further: series mostly up to about 51 µM)
# Summary of the method: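 Antagonist mode: after a 5 min room-temperature compound exposure, cells were stimulated with 1 nM (final) TRH. Dye-loaded TRHR-HEK293 cells were used, and calcium-dependent fluorescence was followed for 3 min, with 15-point titrations run in triplicate.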
# [5] = biological target: Thyrotropin-releasing hormone receptor (Homo sapiens) (UniProt P34981); assay: qHTS assay to identify small molecule agonists of the thyrotropin-releasing hormone receptor (TRHR) signaling pathway (AID 1346891; calls by dose curve;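 further: HEK293 cells expressing TRHR with calcium dye readout; series mostly up to about 58 µM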)
# Summary of the method: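 Kinetic fluorescence (3 min, 1 s intervals) reported intracellular calcium after compound transfer onto TRHR-Hek293 cells pre-loaded with dye for 2 h at 37 °C.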
# [6] = Human pregnane X receptor (PXR) small molecule agonists, qHTS cell viability counter screen (AID 1346977); further: nearly all actives have a fitted effect of over 50% in size; further: potency means the concentration at half of the fitted maximal effect
# Summary of the method: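 HepG2 cells stably carrying the PXR-Luc reporter are cultured with 5% charcoal-stripped FBS and treated with compounds for 24hr. CellTiter-Fluor is added at 23hr and fluorescence is read after 1hr.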
# [7] = Caspase-3/7 induction in HepG2 cells by small molecules, qHTS assay (AID 1346978); further: nearly all actives have a fitted effect of over 15% in size; further: potency means the concentration at half of the fitted maximal effect
# Summary of the method: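 Wild-type HepG2 cells, 2,000/well, settled 5 hr at 37 C and 5% CO2, then compound-treated for 17 hr; caspase-3/7 activity read by luminescent Caspase-Glo 3/7 after 30 min at room temperature.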
# [8] = Caspase-3/7 induction in CHO-K1 cells by small molecules, qHTS cell viability counter screen (AID 1346979); further: nearly all actives have a fitted effect of over 35% in size; further: potency means the concentration at half of the fitted maximal effect
# Summary of the method: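 Seeding: 1,500 CHO-K1 cells/well. Rest: 5hr, 37C. Treatment: compounds in DMSO, 16hr. Read: CellTiter-Fluor, 1hr, fluorescence.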
# [9] = Caspase-3/7 induction in HepG2 cells by small molecules, qHTS cell viability counter screen (AID 1346981); further: nearly all actives have a fitted effect of over 30% in size; further: potency means the concentration at half of the fitted maximal effect; on activity change, negative = cytotoxicity: series mostly up to about 92 µM
# Summary of the method: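 CellTiter-Fluor fluorescence measured viability in the same wells used for Caspase-Glo 3/7. HepG2 (wild type) at 2,000 cells/well were pre-incubated 5 hr, dosed, and given reagent at 16 hr, with 1 hr further at 37C.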
# [10] = biological target: Nuclear receptor subfamily 1 group I member 2 (Homo sapiens) (UniProt O75469); assay: Human pregnane X receptor (PXR) small molecule agonists, qHTS assay (AID 1346982); further: nearly all actives have a fitted effect of over 35% in size; further: potency means the concentration at half of the fitted maximal effect
# Summary of the method: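 Agonist mode: luminescence from ONE-Glo after 24 h compound exposure at 37C in HepG2 cells carrying hPXR-responsive CYP3A4 luciferase, plated in charcoal-stripped serum medium 5 h beforehand.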
# [11] = biological target: Cytochrome P450 2D6 (Homo sapiens) (UniProt P10635); assay: Cytochrome P450 Family 2 Subfamily D Member 6 (CYP2D6) small molecule antagonists: luciferase reporter qHTS assay (AID 1671196); further: nearly all actives have a fitted effect of over 50% in size; further: potency means the concentration at half of the fitted maximal effect; on activity change, negative = inhibition: series mostly up to about 120 µM
# Summary of the method: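 CYP2D6 activity was followed as luminescence from its luciferin product after a 1 h NADPH-driven reaction at room temperature. Enzyme-substrate mix and compound were pre-incubated for 10 min, and the signal was read 20 min after adding detection reagent.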
# [12] = biological target: Cytochrome P450 2C19 (Homo sapiens) (UniProt P33261); assay: Cytochrome P450 Family 2 Subfamily C Member 19 (CYP2C19) small molecule antagonists: luciferase reporter qHTS assay (AID 1671197); further: nearly all actives have a fitted effect of over 65% in size; further: potency means the concentration at half of the fitted maximal effect; on activity change, negative = inhibition: series mostly up to about 120 µM
# Summary of the method: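 CYP2C19 P450-Glo, 1536-well qHTS. Cpd + enzyme/proluciferin substrate 10 min RT; + NADPH regen, 37C 1 h; stop with luciferin detection reagent, 20 min RT, luminescence (RLU). Pos ctrl ketoconazole.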
# [13] = biological target: Cytochrome P450 2C9 (Homo sapiens) (UniProt P11712); assay: Cytochrome P450 Family 2 Subfamily C Member 9 (CYP2C9) small molecule antagonists: luciferase reporter qHTS assay (AID 1671198); further: nearly all actives have a fitted effect of over 50% in size; further: potency means the concentration at half of the fitted maximal effect; on activity change, negative = inhibition: series mostly up to about 120 µM
# Summary of the method: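 P450-Glo proluciferin substrate with CYP2C9 enzyme; 10 min RT preincubation, then NADPH regeneration 1 h at 37C; luciferin detection reagent 20 min RT, luminescence in relative luminescence units.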
# [14] = Caspase-3/7 induction in CHO-K1 cells by small molecules, qHTS assay (AID 1346980); further: nearly all actives have a fitted effect of over 15% in size; further: potency means the concentration at half of the fitted maximal effect
# Summary of the method: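 Wild-type CHO-K1 cells exposed to compounds for 17hr at 37 C, 5% CO2. Caspase-3/7 activity then measured by Caspase-Glo 3/7 luminescence after 30min at room temperature.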
# [15] = qHTS assay to identify small molecule antagonists of the progesterone receptor (PR) signaling pathway - cell viability counter screen (AID 1346798); further: nearly all actives have a fitted effect of over 50% in size; further: potency means the concentration at half of the fitted maximal effect; on activity change, negative = cytotoxicity: series mostly up to about 92 µM
# Summary of the method: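 Viability was determined by ATP-based luminescence (CellTiter-Glo) in PR-UAS-bla HEK293T cells cultured in 2% charcoal-stripped serum and incubated 16 hr with compounds under R5020 stimulation.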
# [16] = qHTS assay to identify small molecule agonists of the TGF-beta/Smad signaling pathway - cell viability counter screen (AID 1346829); further: nearly all actives have a fitted effect of over 45% in size; further: potency means the concentration at half of the fitted maximal effect; on activity change, negative = cytotoxicity: top concentration of the series differs between compounds
# Summary of the method: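 Luminescence from CellTiter-Glo, read after a 30 min room-temperature incubation, gives cell viability of SBE-bla HEK 293T cells treated 5 hr with compounds at 37 C.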
# [17] = biological target: Nuclear receptor subfamily 1 group I member 2 (Rattus norvegicus) (UniProt Q9R1A7); assay: Rat pregnane X receptor (rPXR) activation by small molecules, qHTS assay (AID 1346983); settings: rPXR luciferase reporter cells, One-Glo luminescence, 24 h; max activation: active compounds read high; further: nearly all actives have a fitted effect of over 20% in size
# Summary of the method: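 Cell-based rPXR activation assay: rPXR cells, 2,000 per well, rested 5hr at 37 C, then exposed to compounds in DMSO for 24 hr at 37 C. Luciferase activity read by One-Glo luminescence after 30 min at room temperature.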
# [18] = qHTS assay to identify small molecule agonists of the progesterone receptor (PR) signaling pathway - cell viability counter screen (AID 1346799; calls by dose curve; further: nearly all actives have a fitted effect of over 45% in size; further: potency means the concentration at half of the fitted maximal effect)
# Summary of the method: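 Viability was scored by ATP luminescence (CellTiter-Glo, 30 min, room temperature) in the same wells used for the reporter readout, after 16 hr compound exposure of PR-UAS-bla HEK293T cells.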
# Sequence of Thyrotropin-releasing hormone receptor (Homo sapiens) (P34981 whole entry, looked up): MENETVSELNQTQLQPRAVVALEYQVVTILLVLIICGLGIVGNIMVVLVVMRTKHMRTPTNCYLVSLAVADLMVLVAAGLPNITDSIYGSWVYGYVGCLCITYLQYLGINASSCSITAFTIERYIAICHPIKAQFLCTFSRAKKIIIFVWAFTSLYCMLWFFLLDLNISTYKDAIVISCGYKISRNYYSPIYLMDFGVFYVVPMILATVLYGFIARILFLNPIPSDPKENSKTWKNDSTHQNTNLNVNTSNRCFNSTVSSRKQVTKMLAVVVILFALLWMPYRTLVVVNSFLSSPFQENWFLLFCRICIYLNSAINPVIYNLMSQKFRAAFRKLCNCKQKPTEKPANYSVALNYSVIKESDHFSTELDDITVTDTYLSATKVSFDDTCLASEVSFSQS
# Sequence of Cytochrome P450 2C19 (Homo sapiens) (P33261 whole entry, looked up): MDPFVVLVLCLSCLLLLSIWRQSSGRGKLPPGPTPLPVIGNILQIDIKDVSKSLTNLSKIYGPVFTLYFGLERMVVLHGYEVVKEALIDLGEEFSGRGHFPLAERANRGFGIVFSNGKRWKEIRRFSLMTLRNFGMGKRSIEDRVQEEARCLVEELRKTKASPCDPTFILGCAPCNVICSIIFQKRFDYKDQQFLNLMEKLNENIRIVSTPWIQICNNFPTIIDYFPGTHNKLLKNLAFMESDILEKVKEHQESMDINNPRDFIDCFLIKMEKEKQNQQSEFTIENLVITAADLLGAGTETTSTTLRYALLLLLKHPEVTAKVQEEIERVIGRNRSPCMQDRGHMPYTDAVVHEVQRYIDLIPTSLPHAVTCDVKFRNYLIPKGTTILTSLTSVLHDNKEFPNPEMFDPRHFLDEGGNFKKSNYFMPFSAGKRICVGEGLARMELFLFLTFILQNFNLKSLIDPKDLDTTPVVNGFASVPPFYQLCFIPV
# Sequence of Cytochrome P450 2C9 (Homo sapiens) (P11712 whole entry, looked up): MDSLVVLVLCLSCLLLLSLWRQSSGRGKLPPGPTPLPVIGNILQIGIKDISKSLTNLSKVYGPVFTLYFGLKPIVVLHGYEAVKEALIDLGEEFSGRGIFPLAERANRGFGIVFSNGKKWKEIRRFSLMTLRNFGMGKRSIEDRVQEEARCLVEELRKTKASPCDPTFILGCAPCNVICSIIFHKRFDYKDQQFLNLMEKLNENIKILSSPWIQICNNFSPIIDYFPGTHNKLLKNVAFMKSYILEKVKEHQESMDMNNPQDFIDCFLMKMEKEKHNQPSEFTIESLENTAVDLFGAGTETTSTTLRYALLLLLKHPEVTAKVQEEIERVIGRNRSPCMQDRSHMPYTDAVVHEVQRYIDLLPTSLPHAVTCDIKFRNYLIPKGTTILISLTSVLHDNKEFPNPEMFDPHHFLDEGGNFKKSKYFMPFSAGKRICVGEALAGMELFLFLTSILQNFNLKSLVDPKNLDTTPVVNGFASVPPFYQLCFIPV
# Sequence of Nuclear receptor subfamily 1 group I member 2 (Homo sapiens) (O75469 whole entry, looked up): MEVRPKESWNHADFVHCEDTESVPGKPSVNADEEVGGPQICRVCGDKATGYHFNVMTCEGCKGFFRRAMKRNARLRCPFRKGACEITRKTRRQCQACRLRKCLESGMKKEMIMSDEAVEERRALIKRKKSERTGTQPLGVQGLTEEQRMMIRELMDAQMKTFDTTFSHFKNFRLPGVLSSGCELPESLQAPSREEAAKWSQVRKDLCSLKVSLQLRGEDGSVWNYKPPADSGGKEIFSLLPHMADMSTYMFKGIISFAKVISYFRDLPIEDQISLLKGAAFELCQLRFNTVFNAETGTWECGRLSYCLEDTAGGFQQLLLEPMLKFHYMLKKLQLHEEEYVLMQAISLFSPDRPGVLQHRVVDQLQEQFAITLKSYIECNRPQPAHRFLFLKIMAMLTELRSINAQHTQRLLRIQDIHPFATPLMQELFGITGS
# Sequence of Progesterone receptor (Homo sapiens) (P06401 whole entry, looked up): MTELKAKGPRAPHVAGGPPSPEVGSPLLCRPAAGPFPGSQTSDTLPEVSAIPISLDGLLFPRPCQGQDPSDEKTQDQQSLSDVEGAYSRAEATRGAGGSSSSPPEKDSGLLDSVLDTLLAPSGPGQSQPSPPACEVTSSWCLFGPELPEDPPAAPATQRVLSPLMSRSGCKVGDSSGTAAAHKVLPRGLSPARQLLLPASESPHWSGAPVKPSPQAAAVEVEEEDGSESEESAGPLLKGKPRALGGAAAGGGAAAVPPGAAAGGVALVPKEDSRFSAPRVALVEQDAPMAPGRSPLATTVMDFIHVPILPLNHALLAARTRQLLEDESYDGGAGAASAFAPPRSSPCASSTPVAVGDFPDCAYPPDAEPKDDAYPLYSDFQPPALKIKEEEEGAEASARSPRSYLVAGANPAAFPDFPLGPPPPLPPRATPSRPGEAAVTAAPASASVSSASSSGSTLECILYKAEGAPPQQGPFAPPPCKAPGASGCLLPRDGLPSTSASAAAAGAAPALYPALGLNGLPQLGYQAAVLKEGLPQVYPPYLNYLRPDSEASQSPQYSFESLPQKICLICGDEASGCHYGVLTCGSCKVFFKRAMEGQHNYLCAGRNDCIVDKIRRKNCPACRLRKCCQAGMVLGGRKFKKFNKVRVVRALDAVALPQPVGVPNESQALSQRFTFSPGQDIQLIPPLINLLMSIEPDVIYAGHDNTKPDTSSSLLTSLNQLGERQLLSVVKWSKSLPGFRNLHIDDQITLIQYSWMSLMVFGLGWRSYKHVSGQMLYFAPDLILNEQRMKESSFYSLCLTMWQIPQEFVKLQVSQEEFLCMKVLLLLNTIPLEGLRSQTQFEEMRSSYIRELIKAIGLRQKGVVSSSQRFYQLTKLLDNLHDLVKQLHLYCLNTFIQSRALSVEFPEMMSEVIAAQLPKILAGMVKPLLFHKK
# Sequence of Cytochrome P450 2D6 (Homo sapiens) (P10635 whole entry, looked up): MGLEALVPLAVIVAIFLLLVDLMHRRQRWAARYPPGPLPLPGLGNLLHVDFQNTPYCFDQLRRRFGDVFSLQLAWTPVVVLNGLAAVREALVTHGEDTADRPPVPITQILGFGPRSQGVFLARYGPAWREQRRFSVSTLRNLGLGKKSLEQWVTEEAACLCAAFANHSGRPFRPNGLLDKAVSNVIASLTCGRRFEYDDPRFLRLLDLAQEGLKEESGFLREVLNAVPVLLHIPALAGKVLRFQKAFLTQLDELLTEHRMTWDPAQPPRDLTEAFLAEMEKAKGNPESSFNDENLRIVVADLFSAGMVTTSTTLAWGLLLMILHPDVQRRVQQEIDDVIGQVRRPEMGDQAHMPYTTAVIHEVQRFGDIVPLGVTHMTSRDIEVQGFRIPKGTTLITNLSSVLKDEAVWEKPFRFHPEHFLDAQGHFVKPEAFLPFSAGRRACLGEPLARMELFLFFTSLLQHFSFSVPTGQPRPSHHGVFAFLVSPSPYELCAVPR
# Sequence of Nuclear receptor subfamily 1 group I member 2 (Rattus norvegicus) (Q9R1A7 whole entry, looked up): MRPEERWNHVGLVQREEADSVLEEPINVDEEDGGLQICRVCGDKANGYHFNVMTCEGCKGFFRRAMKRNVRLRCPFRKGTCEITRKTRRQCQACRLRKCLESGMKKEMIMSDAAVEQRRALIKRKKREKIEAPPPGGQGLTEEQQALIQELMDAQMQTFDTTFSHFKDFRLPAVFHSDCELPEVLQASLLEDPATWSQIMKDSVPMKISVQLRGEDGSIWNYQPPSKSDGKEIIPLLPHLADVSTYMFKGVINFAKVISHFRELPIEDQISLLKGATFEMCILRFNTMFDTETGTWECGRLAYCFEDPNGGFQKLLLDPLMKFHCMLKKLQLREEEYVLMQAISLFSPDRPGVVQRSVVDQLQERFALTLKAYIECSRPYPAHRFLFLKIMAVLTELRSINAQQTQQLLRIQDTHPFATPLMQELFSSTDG
compound,measurement,setting,value
CCCCCCCCCCCCN(CCO)CCO,Potency,[1],60.9 µM (active)
same,Potency,[2],inactive
same,Potency,[3],inactive
same,Potency,[4],inactive
same,Potency,[5],inactive
same,Potency,[6],48.4 µM (active)
same,Potency,[7],30.5 µM (active)
same,Potency,[8],43.1 µM (active)
same,Potency,[9],68.3 µM (active)
same,Potency,[10],15.3 µM (active)
same,Potency,[11],11.2 µM (active)
same,Potency,[12],25.1 µM (active)
same,Potency,[13],63 µM (active)
O=C1c2c(O)ccc(O)c2C(=O)c2c(NCCNCCO)ccc(NCCNCCO)c21,Potency,[1],3.35 µM (active)
same,Potency,[2],inactive
same,Potency,[4],inactive
same,Potency,[5],inactive
same,Potency,[6],4.22 µM (active)
same,Potency,[7],4.22 µM (active)
same,Potency,[14],inactive
same,Potency,[9],11.9 µM (active)
CNC(=O)c1cc(Oc2ccc(NC(=O)Nc3ccc(Cl)c(C(F)(F)F)c3)cc2)ccn1,Potency,[15],33.5 µM (active)
same,Potency,[16],inactive
same,Potency,[3],inactive
same,Potency,[4],inactive
same,Potency,[5],inactive
same,Potency,[6],23.7 µM (active)
same,Potency,[14],inactive
same,Potency,[10],inactive
same,max activation,[17],-24.5%
same,Potency,[12],27.5 µM (active)
same,Potency,[13],17.4 µM (active)
CCCCN(C)C,Potency,[15],inactive
same,Potency,[18],inactive
same,Potency,[2],inactive
same,Potency,[16],inactive
same,Potency,[3],inactive
same,Potency,[4],inactive
same,Potency,[5],inactive
same,Potency,[6],inactive
same,Potency,[7],inactive
same,Potency,[8],inactive
same,Potency,[14],inactive
same,Potency,[9],inactive
same,Potency,[10],inactive
same,Potency,[11],inactive
same,Potency,[12],inactive
same,Potency,[13],inactive
O=C(Oc1ccccc1)c1cccc(C(=O)Oc2ccccc2)c1,Potency,[15],64.4 µM (active)
same,Potency,[16],inactive
same,Potency,[4],inactive
same,Potency,[5],inactive
same,Potency,[6],inactive
same,Potency,[7],inactive
same,Potency,[8],51.2 µM (active)
same,Potency,[10],0.456 µM (active)
same,Potency,[12],2.98 µM (active)
same,Potency,[13],7.48 µM (active)
C/C=C/c1ccc(OC)c(OC)c1,Potency,[15],inactive
same,Potency,[18],inactive
same,Potency,[2],inactive
same,Potency,[16],inactive
same,Potency,[3],inactive
same,Potency,[6],inactive
same,Potency,[7],inactive
same,Potency,[8],inactive
same,Potency,[11],inactive
same,Potency,[12],71 µM (active)
same,Potency,[13],35.6 µM (active)
CCCCNc1c(C(=O)OCC)c(C)nc2c1cnn2CC,Potency,[1],26.6 µM (active)
same,Potency,[2],inactive
same,Potency,[16],inactive
same,Potency,[3],inactive
same,Potency,[6],inactive
same,Potency,[7],inactive
same,Potency,[14],inactive
same,Potency,[9],inactive
same,Potency,[10],29.8 µM (active)
same,Potency,[11],inactive
same,Potency,[13],27.5 µM (active)
Nc1cc(Cl)c([N+](=O)[O-])cc1O,Potency,[15],inactive
same,Potency,[18],inactive
same,Potency,[2],inactive
same,Potency,[16],inactive
same,Potency,[3],inactive
same,Potency,[4],inactive
same,Potency,[5],inactive
same,Potency,[7],inactive
same,Potency,[8],68 µM (active)
same,Potency,[14],inactive
same,Potency,[10],54 µM (active)
same,Potency,[11],inactive
same,Potency,[12],inactive
same,Potency,[13],31.5 µM (active)
CSc1ccc2c(c1)N(CCC1CCCCN1C)c1ccccc1S2 (configuration not stated),Potency,[15],21.6 µM (active) and 23.7 µM (active)
same,Potency,[18],27.2 µM (active) and 21.1 µM (active)
same,Potency,[16],54.7 µM (active)
same,Potency,[3],inactive
same,Potency,[6],19.3 µM (active) and 26.6 µM (active)
same,Potency,[7],30.5 µM (active)
same,Potency,[8],15.3 µM (active) and 29.8 µM (active)
same,Potency,[14],19.3 µM (active)
same,Potency,[9],60.9 µM (active) and 29.8 µM (active)
same,Potency,[12],17.8 µM (active) and 21.9 µM (active)
same,Potency,[13],70.7 µM (active)
CCCCCCCCCCCCCOP(=O)(O)O,Potency,[18],inactive
same,Potency,[2],inactive
same,Potency,[16],inactive
same,Potency,[3],inactive
same,Potency,[4],inactive
same,Potency,[5],inactive
same,Potency,[6],inactive
same,Potency,[7],inactive
same,Potency,[8],inactive
same,Potency,[14],inactive
same,Potency,[11],inactive
same,Potency,[12],79.6 µM (active)
O=C1C=CC(=O)N1c1ccccc1,Potency,[15],68.6 µM (active)
same,Potency,[18],61.1 µM (active)
same,Potency,[3],inactive
same,Potency,[4],inactive
same,Potency,[5],inactive
same,Potency,[6],48.6 µM (active)
same,Potency,[7],inactive
same,Potency,[8],9.69 µM (active)
same,Potency,[14],inactive
same,Potency,[9],61.1 µM (active)
same,Potency,[10],inactive
same,Potency,[11],39.9 µM (active)
same,Potency,[12],20 µM (active)
same,Potency,[13],28.3 µM (active)
O=S(O)O,"activity change, negative = cytotoxicity",[15],-0.356% [at 18.9 µM]
same,"activity change, negative = cytotoxicity",[18],-3.11% [at 19 µM]
same,"viability change, negative = cytotoxic",[2],0.444% [at 15.8 µM]
same,"activity change, negative = cytotoxicity",[16],-1.2% [at 15.8 µM]
same,activation,[3],-2.31% [at 15.8 µM]
same,"activity, negative = inhibition",[4],0.51% [at 10.5 µM]
same,activation,[5],0.0945% [at 11.8 µM]
same,"activity change, negative = cytotoxicity",[6],6.89% [at 19 µM]
same,caspase activation,[7],-0.246% [at 19 µM]
same,"activity change, negative = cytotoxicity",[8],9.18% [at 19 µM]
same,caspase-3/7 activation,[14],0.497% [at 19 µM]
same,"activity change, negative = cytotoxicity",[9],-4.78% [at 19 µM]
same,activation,[10],8.59% [at 19 µM]
same,"activity change, negative = inhibition",[12],0.673% [at 23.6 µM]
same,"activity change, negative = inhibition",[13],-8.41% [at 23.6 µM]
Cc1c(-c2ccc(O)cc2)n(Cc2ccc(OCCN3CCCCCC3)cc2)c2ccc(O)cc12,Potency,[15],33.5 µM (active)
same,Potency,[18],29.8 µM (active)
same,Potency,[6],23.7 µM (active)
same,Potency,[8],29.8 µM (active)
same,Potency,[9],29.8 µM (active)
same,Potency,[10],9.44 µM (active)
